Assay results taken from PubChem BioAssay (NCI).
This is part of a sample that, as a whole, favours compounds with a hit. Of some 83,000 tested, about 20% had one in any assay.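 Cell lines were cultured in 96-well plates, exposed to a single compound concentration, and assessed for percent growth 48 hours later.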 Calls of active or inactive are those of the source. Rule for the calls: active = growth percent below 10; inactive = the rest.

Columns and labels:
Test in all cases: NCI-60 one-dose screen, 48 h (100 = growth as untreated, 0 = no growth, -100 = all killed)
Conditions in all cases: 10 µM unless noted
DU-145 prostate = tested on: DU-145 prostate
K-562 leukemia = tested on: K-562 leukemia
MALME-3M melanoma = tested on: MALME-3M melanoma
MDA-MB-231 breast = tested on: MDA-MB-231 breast
RXF 393 renal = tested on: RXF 393 renal
SF-268 CNS = tested on: SF-268 CNS
SF-295 CNS = tested on: SF-295 CNS
SF-539 CNS = tested on: SF-539 CNS
UACC-257 melanoma = tested on: UACC-257 melanoma
M14 melanoma = tested on: M14 melanoma
HCT-15 colon = tested on: HCT-15 colon
HT29 colon = tested on: HT29 colon
SNB-75 CNS = tested on: SNB-75 CNS
SNB-19 CNS = tested on: SNB-19 CNS
U251 CNS = tested on: U251 CNS
PC-3 prostate = tested on: PC-3 prostate
SK-MEL-5 melanoma = tested on: SK-MEL-5 melanoma
UACC-62 melanoma = tested on: UACC-62 melanoma
LOX IMVI melanoma = tested on: LOX IMVI melanoma
SK-MEL-28 melanoma = tested on: SK-MEL-28 melanoma

Measured: growth

Cn1cc(-c2ncnc3ccc(-c4cnc(Cl)c(NS(C)(=O)=O)c4)cc23)c2ccccc21
active: MALME-3M melanoma -13.6% | RXF 393 renal -26.7% | SF-295 CNS -9.66% | SF-539 CNS -11.1% | UACC-257 melanoma 5.53% | M14 melanoma 9.65% | SNB-75 CNS -14.9% | SK-MEL-5 melanoma -14.6% | UACC-62 melanoma -18.8% | LOX IMVI melanoma 9.88% | SK-MEL-28 melanoma 0.439%
inactive: DU-145 prostate 25.2% | K-562 leukemia 48.4% | MDA-MB-231 breast 27.9% | SF-268 CNS 27.5% | HCT-15 colon 13.2% | HT29 colon 11.7% | SNB-19 CNS 27.7% | U251 CNS 24.4% | PC-3 prostate 20.1%

COc1ccc(C(=O)N2c3ccccc3Sc3ccccc32)c(F)c1
inactive: K-562 leukemia 12.7% | MALME-3M melanoma 46.6% | MDA-MB-231 breast 52.5% | SF-268 CNS 53.1% | UACC-257 melanoma 67.1% | HCT-15 colon 27.3% | SNB-19 CNS 35.8% | U251 CNS 33.6% | PC-3 prostate 29.8% | SK-MEL-5 melanoma 15.7% | UACC-62 melanoma 22.6% | LOX IMVI melanoma 40.3% | SK-MEL-28 melanoma 58.9%
active: DU-145 prostate 5.05% | RXF 393 renal -23.1% | SF-295 CNS 8.85% | SF-539 CNS -15.8% | M14 melanoma 2.04% | HT29 colon 5.07% | SNB-75 CNS -11.3%

CCOc1cc2ncc(C#N)c(Nc3ccc(OCc4ccccn4)c(Cl)c3)c2cc1NC(=O)/C=C/CN(C)C
active: DU-145 prostate 4.49% | K-562 leukemia -47.5% | MALME-3M melanoma -72.3% | MDA-MB-231 breast -40% | RXF 393 renal -77.4% | SF-268 CNS -36.7% | M14 melanoma -82.4% | HCT-15 colon -0.289% | HT29 colon -54.5% | SNB-19 CNS -44.2% | U251 CNS 3.18% | PC-3 prostate 9.27% | UACC-62 melanoma -64.1% | LOX IMVI melanoma -67.8% | SK-MEL-28 melanoma -79.5%
inactive: SF-295 CNS 54.1% | SF-539 CNS 22% | UACC-257 melanoma 52.8% | SNB-75 CNS 34.1% | SK-MEL-5 melanoma 14.8%

COCc1c(-c2ccc(NC(=O)Nc3cc(C(F)(F)F)ccc3F)c(F)c2)c2c(N)ncnn2c1CN1CCOCC1
active: DU-145 prostate -4% | K-562 leukemia 1.74% | MALME-3M melanoma -37% | MDA-MB-231 breast -50% | RXF 393 renal -88.4% | SF-268 CNS -14.5% | SF-295 CNS -54.2% | SF-539 CNS -71.5% | UACC-257 melanoma -9.75% | M14 melanoma -41% | HCT-15 colon -21% | HT29 colon -26.8% | SNB-75 CNS -95.8% | SNB-19 CNS -14.9% | U251 CNS -35.5% | PC-3 prostate -25.4% | SK-MEL-5 melanoma -78.9% | UACC-62 melanoma -38.8% | LOX IMVI melanoma -81.7% | SK-MEL-28 melanoma -6.65%

Cc1[nH]c(/C=C2\C(=O)Nc3ccc(F)cc32)c(C)c1C(=O)NC[C@H](O)CN1CCOCC1
active: MALME-3M melanoma -7.48% | RXF 393 renal -17.1% | M14 melanoma 7.61% | HT29 colon 9.81% | LOX IMVI melanoma 9.27%
inactive: DU-145 prostate 31.3% | K-562 leukemia 24% | MDA-MB-231 breast 29.8% | SF-268 CNS 40.9% | SF-295 CNS 64% | SF-539 CNS 28% | UACC-257 melanoma 42.3% | HCT-15 colon 19.1% | SNB-75 CNS 35.2% | SNB-19 CNS 96.7% | U251 CNS 60.5% | PC-3 prostate 36.2% | SK-MEL-5 melanoma 21.4% | UACC-62 melanoma 29.9% | SK-MEL-28 melanoma 17.7%

CC(=O)c1c(C)c2cnc(Nc3ccc(N4CCNCC4)cn3)nc2n(C2CCCC2)c1=O
active: K-562 leukemia 6.83% | MALME-3M melanoma 2.27% | RXF 393 renal -0.541% | UACC-257 melanoma -11.7% | HT29 colon -22.8%
inactive: DU-145 prostate 39.1% | MDA-MB-231 breast 36.5% | SF-268 CNS 46.7% | SF-295 CNS 70.3% | SF-539 CNS 27.4% | M14 melanoma 29.2% | HCT-15 colon 22.4% | SNB-75 CNS 54.9% | SNB-19 CNS 50.5% | U251 CNS 37.8% | PC-3 prostate 32.9% | SK-MEL-5 melanoma 41.1% | UACC-62 melanoma 49.9% | LOX IMVI melanoma 17.6% | SK-MEL-28 melanoma 56.4%

CC(C)(O)CC(=O)NCCn1ccc2ncnc(Nc3ccc(Oc4cccc(C(F)(F)F)c4)c(Cl)c3)c21
inactive: DU-145 prostate 27.4% | MDA-MB-231 breast 11.9% | SF-268 CNS 29.3% | SF-295 CNS 31% | HCT-15 colon 12.2% | SNB-75 CNS 29.3% | SNB-19 CNS 18.7%
active: K-562 leukemia 4.49% | MALME-3M melanoma -8.01% | RXF 393 renal 3.66% | SF-539 CNS 8.28% | UACC-257 melanoma -26.8% | M14 melanoma -1.37% | HT29 colon -24.2% | U251 CNS 9.09% | PC-3 prostate 1.54% | SK-MEL-5 melanoma -19.9% | UACC-62 melanoma -7.61% | LOX IMVI melanoma 6.23% | SK-MEL-28 melanoma -0.504%
